A selection: hits, their analogues and other compounds. The true share with any hit is near 3.8%.
B2AR arrestin ag: qHTS assay of beta-arrestin-biased ligands of beta2-adrenergic receptor: NCGC Sytravon Library Screen. 44,000 tested, under 10 active. HTLA Tango cells, beta-arrestin recruitment, luciferase luminescence, 18 h. Beta-2 adrenergic receptor (Homo sapiens), P07550. Potency, µM (titrated, usually from 46.1 µM), most hits filed as activators;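 further: potency means the concentration at half of the fitted maximal effect; 0% = DMSO and full agonism = EC100 isoproterenol or metaproterenol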
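Luminescence read-out: arrestin recruitment to recombinant beta2-AR releases tTA, inducing luciferase. Cells exposed 18 hr at 37 degrees C to up to 46 microM compound; %Activity from corrected signal, concentration-response curves classified by r2, magnitude and efficacy.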
TSG101-PTAP inh: qHTS Validation Assay for Inhibitors of HIV-1 Budding by Blocking the Interaction of PTAP/TSG101: Sytravon Library Screen | Potency, µM (top dose mostly 115 µM), actives largely listed as inhibitors | Tumor susceptibility gene 101 protein (Homo sapiens), Q99816 | 44,000 tested, under 10 active | AID 1347069, 2019 | Fluorescence polarization, FITC-PTAP peptide/Tsg101, 20 min; further: potency means the concentration at half of the fitted maximal effect; 0% is about no effect
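Fluorescence polarization: Tsg101 binding domain (10 uM final) in 10 mM HEPES pH 7.5, 0.15 M NaCl, 0.01% Tween 20, 3 mM EDTA, 0.1 mM TCEP; compounds pinned; FITC-PTAP peptide 50 nM final; 20 min, r.t.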
GPR32 ag: qHTS for Agonists of Human Resolvin D1 Receptor DRV1; 2.5% of 48,000 active; activation, % at 76.9 µM; CHO-K1 GPR32 beta-arrestin PathHunter luminescence, 90 min; zero percent set by DMSO-only wells;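 active means activation of at least 60% and not above a set upper limit, about 1 call in 100 departs from these limits; inconclusive means activation of 40% to 60%, or above that upper limit; inactive means activation under 40%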; further: 0% is about no effect
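CHO-K1 cells stably expressing ProLink-tagged GPR32 and Enzyme Activator-tagged beta-arrestin were seeded at 2,500 cells/well overnight, exposed to compounds for 90 min at 37 °C, then read by beta-Gal complementation chemiluminescence after 1 h detection reagent.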
OvCa metastasis: Primary qHTS assay for Inhibitors of ovarian cancer metastasis using an organotypic tumor microenvironment (TME) model; AID 1963576, 2024; Potency, µM (series often up to 45.8 µM), for inactives: at the highest dose activity change, negative = inhibition, most hits filed as inhibitors; 0.1% of 46,000 active; SKOV3ip1-GFP adhesion/invasion on 3D omental model, fluorescence;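 further: potency means the concentration at half of the fitted maximal effect; plate controls were DMSO wells for no effect and tomatine positive control wells for full effect; nearly all actives have a fitted effect of over 65% in size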
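A 3D layer of primary human omental fibroblasts, mesothelial cells, fibronectin and collagen I, grown 48 hr, received SKOV3ip1-GFP cells in serum-free medium plus compounds at 0.36-46 umol/L. After 2 hr RT and 16 hr 37 C, fixed adherent GFP cells were counted; normalized to DMSO and tomatine.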
GALK inh: qHTS Assay for Inhibitors of Human Galactokinase (GALK): NCGC Sytravon Library Screen; 44,000 tested, under 10 active; recombinant GALK, Kinase-Glo ATP luminescence, 1 h; AID 1347072, 2019; Potency, µM (series often up to 57.5 µM), for inactives: top-dose activity, negative = inhibition, hits mostly inhibitors;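 further: plate controls were full GALK reaction for no effect and reaction lacking GALK for full effect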
Target sequence (P51570 whole entry, looked up): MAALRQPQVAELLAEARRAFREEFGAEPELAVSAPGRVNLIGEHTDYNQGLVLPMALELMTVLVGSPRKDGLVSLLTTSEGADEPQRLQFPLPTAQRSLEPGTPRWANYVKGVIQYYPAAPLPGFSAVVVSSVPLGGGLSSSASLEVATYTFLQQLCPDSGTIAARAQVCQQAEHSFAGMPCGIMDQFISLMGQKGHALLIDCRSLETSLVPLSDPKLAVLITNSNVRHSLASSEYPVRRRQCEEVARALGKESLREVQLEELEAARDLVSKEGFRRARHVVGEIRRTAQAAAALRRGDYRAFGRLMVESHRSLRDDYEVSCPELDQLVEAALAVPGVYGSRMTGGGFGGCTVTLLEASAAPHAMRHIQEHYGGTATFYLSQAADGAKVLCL
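Compounds were pinned into ATP buffer, then GALK-galactose mix was added (final 5 nM enzyme, 35 uM ATP, 100 uM galactose, pH 8.0). After 1 h at room temperature, Kinase-Glo Plus was added and luminescence read.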
NTMT1 inh: Primary qHTS for Inhibitors of N-terminal methyltransferase 1 (NTMT1): MTaseGlo Assay | AID 1645870, 2021 | N-terminal Xaa-Pro-Lys N-methyltransferase 1 (Homo sapiens), Q9BV86 | 2.5% of 59,000 active | NTMT1 MTase-Glo SAH luminescence, purified enzyme | Potency, µM (highest dose often 114 µM), for the others: at the top dose activity change, negative = inhibition, hits mostly inhibitors;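 further: potency means the concentration at half of the fitted maximal effect; plate controls were DMSO vehicle for no effect and no enzyme for full effect; nearly all actives have a fitted effect of over 65% in size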
Sfp PPTase inh: qHTS Assay for Inhibitos of Bacillus subtilis Sfp phosphopantetheinyl transferase (PPTase): Chemistry Optimization Followup; Potency, µM (highest dose often 114 µM), for inactives: at the highest dose activity change, negative = inhibition, actives largely listed as inhibitors; purified Sfp PPTase enzyme activity, qHTS; AID 540350, 2011; 78% of 230 active; shares compounds with NTMT1 inh
Bsub HM489 growth: qHTS for Inhibitos of Bacillus subtilis Sfp phosphopantetheinyl transferase (PPTase): Chemistry Optimization Followup in B. Subtilis HM489. Potency, µM (doses to about 114 µM), for the others: top-dose activity change, negative = inhibition, most hits filed as inhibitors. B. subtilis HM489 (acpS-) growth, BacTiter-Glo, 5 h. shares compounds with NTMT1 inh. 50% of 220 active
Sfp PPTase gel: Gel-Based Assay for Inhibitos of Bacillus subtilis Sfp phosphopantetheinyl transferase (PPTase): Chemistry Optimization Followup. 54% of 220 active. shares compounds with NTMT1 inh. Potency, µM (doses to about 250 µM), inactives show top-dose activity change, negative = inhibition, hits mostly inhibitors. AID 540355, 2011. purified Sfp PPTase, gel-based product detection
Sfp inh SAR2: qHTS Assay for Inhibitors of Bacillus subtilis Sfp phosphopantetheinyl transferase (PPTase): SAR Round 2. purified Sfp enzyme, PPTase activity, qHTS. AID 602370, 2012. shares compounds with NTMT1 inh. Potency, µM (top dose mostly 57.1 µM), without a hit: at the highest dose activity change, negative = inhibition, actives largely listed as inhibitors. 87% of 230 active
HSD17B4 counter: Extended Characterization of HPGD Inhibitors: Counterscreen Against HSD17b4. AID 743187, 2013. shares compounds with NTMT1 inh. 10% of 230 active. Potency, µM (doses to about 57.1 µM), for the others: at the top dose activity change, negative = inhibition, usual class: inhibitors. purified HSD17B4, estradiol/NAD+, NADH fluorescence
ALDH1A1 counter: Extended Characterization of HPGD Inhibitors: Counterscreen Against ALDH1A1 | AID 743195, 2013 | shares compounds with NTMT1 inh | recombinant ALDH1A1, NADH fluorescence, propionaldehyde/NAD+ | 93% of 230 active | Potency, µM (series often up to 57.1 µM), for inactives: at the top dose activity change, negative = inhibition, usual class: inhibitors
Active calls of the source: *; [ ] = another dose, or the depositor's remark. Unless noted, the call rests on the fitted dose curve; in most records, active means well fitted curve in the direction sought with a large enough effect; inconclusive means small, poorly fitted or top-dose-only effect, or another doubt; inactive means no such curve, though single readings can be large; an effect the other way counts as inactive or inconclusive.

COc1ccnc(NC(=S)N2CCN(c3cccc(C(F)(F)F)n3)CC2)c1 was read as NTMT1 inh inconclusive, Sfp PPTase inh 46.9µM*, Bsub HM489 growth -15.1%, Sfp PPTase gel inconclusive, Sfp inh SAR2 5.76µM*, HSD17B4 counter 23.8% and ALDH1A1 counter 8.57µM*.
Screening CCOc1ccccc1C1CC(=O)NC(C)=C1C(=O)OC1CCCCCC1 (stereo unspecified) returned B2AR arrestin ag inactive, TSG101-PTAP inh inactive, GPR32 ag 39.2, OvCa metastasis -25.4%, GALK inh 1.1% and NTMT1 inh 0.4%.
`CC(=O)N[C@H]1[C@@H]([C@H](O)[C@H](O)CO)OC(C(=O)O)=C[C@@H]1N=C(N)N` gave OvCa metastasis -8.4% and NTMT1 inh 17.1%[57.5 µM].
For COc1ccc(C(C(=O)NCc2ccccc2)N(C(=O)Cn2nnc3ccccc32)c2ccc(OC)cc2)cc1 (stereo unspecified) the results were B2AR arrestin ag inactive, TSG101-PTAP inh inactive, GPR32 ag -8.1, OvCa metastasis 9.9%, GALK inh 3.9% and NTMT1 inh inconclusive.
`COc1ccccc1C(=O)Nc1cccc(OCc2cc(=O)n3c4c(sc3n2)CCCC4)c1` gave B2AR arrestin ag inactive, TSG101-PTAP inh inactive, GPR32 ag -2.0, OvCa metastasis inactive, GALK inh -1.8% and NTMT1 inh 6.2%.
`Cc1ccc(S(=O)(=O)NCCc2csc(-c3ccc(Cl)cc3)n2)cc1` gave B2AR arrestin ag inactive, TSG101-PTAP inh inactive, GPR32 ag inconclusive, OvCa metastasis inactive, GALK inh -11.5% and NTMT1 inh -12.8%.
`Clc1ccc(Nc2nc(-c3ccccc3)c3ccccc3n2)c(Cl)c1` gave B2AR arrestin ag inactive, TSG101-PTAP inh inactive, GPR32 ag -4.2, OvCa metastasis 2.6%, GALK inh -0.7% and NTMT1 inh 8.4%.

Screens as filed in PubChem.
